For four compounds, potency estimated from few doses results are on record in paper PMC11062922 (Nature Chemical Biology, 2023).

Common to all, as to design: species or system human, MV4-11 + K-562 + COLO205 + SK-N-BE2 + OVCAR-8
One assay concerns ADCK3. The following applies: read-out: apparent Kd, n = 1.
In a further assay the test system is GSK3A. The following applies: read-out: apparent Kd; compound concentrations: 100 nM and 1000 nM (sheet 'Samples'), CATDS: 0.39261135326021201; n = 1.
The subject of another assay is GSK3B. Particulars: read-out: apparent Kd; compound concentrations: 100 nM and 1000 nM (sheet 'Samples'), CATDS: 0.34419414793352499; n = 1.
The subject of a further assay is GALK1. Particulars: read-out: apparent Kd; compound concentrations: 100 nM and 1000 nM (sheet 'Samples'), CATDS: 0.119899430557505; n = 1.
The next assay concerns MAPK14. The following applies: read-out: apparent Kd; compound concentrations: 100 nM and 1000 nM (sheet 'Samples'), CATDS: 0.15490410585255601; n = 1.
Another assay concerns MAPK1. The following applies: read-out: apparent Kd; compound concentrations: 100 nM and 1000 nM (sheet 'Samples'), CATDS: 0.12427254642557201; n = 1.
In the next assay the test system is PIK3CD. Particulars: read-out: apparent Kd, n = 1.
The next assay deals with PIM2. Particulars: read-out: apparent Kd; compound concentrations: 100 nM and 1000 nM (sheet 'Samples'), CATDS: 0.117779820663657; n = 1.
The next assay has as its system STK16. The following applies: read-out: apparent Kd; compound concentrations: 100 nM and 1000 nM (sheet 'Samples'), CATDS: 0.13061388910889801; n = 1.
A further assay has as its system DHCR24. Particulars: read-out: apparent Kd; compound concentrations:100 nM and 1000 nM (sheet 'Samples'); n = 1.
In another assay the test system is T1, DJA1.
T1 construct: gene DNAJA1
The following applies: read-out: apparent Kd; compound concentrations:100 nM and 1000 nM (sheet 'Samples'); n = 1.

Another assay has as its system ERBB3. Particulars: read-out: apparent Kd; compound concentrations:100 nM and 1000 nM (sheet 'Samples'); n = 1.
Another assay deals with PI4KA. Particulars: read-out: apparent Kd; compound concentrations:100 nM and 1000 nM (sheet 'Samples'); n = 1.
Another assay concerns PI4KB. Particulars: read-out: apparent Kd; compound concentrations:100 nM and 1000 nM (sheet 'Samples'); n = 1.
The subject of another assay is PIK3C2A. Particulars: read-out: apparent Kd; compound concentrations:100 nM and 1000 nM (sheet 'Samples'); n = 1.
Another assay concerns PIK3C2B. The following applies: read-out: apparent Kd; compound concentrations:100 nM and 1000 nM (sheet 'Samples'); n = 1.
In another assay the test system is PIK3CA. Particulars: read-out: apparent Kd; compound concentrations:100 nM and 1000 nM (sheet 'Samples'); n = 1.
Another assay concerns PIK3CB. The following applies: read-out: apparent Kd; compound concentrations:100 nM and 1000 nM (sheet 'Samples'); n = 1.
The next assay has as its system PRKDC. Particulars: read-out: apparent Kd; compound concentrations:100 nM and 1000 nM (sheet 'Samples'); n = 1.
Where [1] appears, read: compound concentrations:100 nM and 1000 nM (sheet 'Samples').

Like-named read-outs stand apart in the source and are kept apart here.

In the case of `Cc1ccc(C)c(C2=C(c3cn(C)c4ccccc34)C(=O)NC2=O)c1` [RO0317699-000], the potency estimated from few doses in the assay on ADCK3 (compound concentrations: 100 nM and 1000 nM (sheet 'Samples'), CATDS: 0.28187952548436401) was 629 nM; in the assay with GSK3A it was 316 nM; in the assay on GSK3B, 404 nM.

`Cc1ccc(NC(=O)c2ccnc(N3CCN(C)CC3)c2)cc1-c1ccc(C(=O)NCC2CC2)cc1` [GW775604X]: the potency estimated from few doses is 1660 nM in the assay on ADCK3 (compound concentrations: 100 nM and 1000 nM (sheet 'Samples'), CATDS: 0.117650755909267); 1570 nM with GALK1; 840 nM in the assay on MAPK14; 1430 nM in the assay on MAPK1; 59 nM with PIK3CD (compound concentrations: 100 nM and 1000 nM (sheet 'Samples'), CATDS: 0.661841764967533); 1650 nM in the assay on PIM2. Besides, in the assay with STK16, the potency estimated from few doses was 1250 nM.

With `COc1ccc(-c2cc3c(C)nc(N)nc3n([C@H]3CC[C@H](OCCO)CC3)c2=O)cn1` [PFE-PKIS_29], the potency estimated from few doses in the assay with ADCK3 (setting [1]) is 1460 nM; with DHCR24, 1750 nM; in the assay with DJA1 it was 1960 nM; in the assay with ERBB3, 453 nM; in the assay on PI4KA, 61.5 nM; in the assay with PI4KB it was 702 nM. Moreover, the potency estimated from few doses with PIK3C2A was 999 nM; in the assay with PIK3C2B, 34.9 nM; with PIK3CA, 1.27 nM; with PIK3CB it was 10.3 nM; in the assay on PIK3CD (setting [1]), 0.67 nM; in the assay with PRKDC it was 817 nM.

In the case of `O=C(Nc1cccc(-c2nn3ccccc3c2-c2ccnc(Nc3cccc(F)c3)n2)c1)c1c(F)ccc(F)c1Cl` [GSK357952A], the potency estimated from few doses in the assay on ADCK3 (compound concentrations: 100 nM and 1000 nM (sheet 'Samples'), CATDS: 1) is 131 nM.
